# Screening data (PubChem)
# Pin1 inhibitor = blocks the human prolyl isomerase Pin1; Potency, µM (series often up to 115 µM), for the others: at the top dose activity, negative = inhibition, most hits filed as inhibitors; actives 0.009% (n = 390,000); Pin1 FP peptide displacement, HiFluor488, 10 min; Q13526; active = well fitted inhibition curve with a large enough effect in the polarisation, with a control signal flat, not every such curve was filed as active; inconclusive = small, poorly fitted or top-dose-only effect, or effect the other way, or a change in a side signal; inactive = no such curve, though single readings can be large or run the other way; the % refers to the polarisation; also: % is scaled to controls: 0 for no effect and ±100 for the full control effect
# Target sequence (Q13526 whole entry, looked up): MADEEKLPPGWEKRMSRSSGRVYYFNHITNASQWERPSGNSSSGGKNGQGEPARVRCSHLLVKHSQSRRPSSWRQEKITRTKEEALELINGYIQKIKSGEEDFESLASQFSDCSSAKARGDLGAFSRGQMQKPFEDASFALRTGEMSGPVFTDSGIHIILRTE
# GLS inhibitor = blocks human kidney-isoform glutaminase activity; O94925; GLS enzymatic activity, qHTS titration; Potency, µM (top dose mostly 45.5 µM), without a hit: at the top dose activity change, negative = inhibition, usual class: inhibitors; actives 0.21% (n = 410,000); AID 624170; also: % is scaled to controls: 0 for no effect and ±100 for the full control effect
#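 hKGA in 45 mM KH2PO4 (pH 8.2), 0.02% Tween-20 with compound, then 1mM L-Glutamine (stock as added) plus glutamate oxidase/HRP/Amplex red coupling mix. Fluorescence read initially and after 30 min at RT; signal change reflects glutamate formation.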
# Tb PFK block = blocks T. brucei phosphofructokinase. O15648. T. brucei PFK, ADP-Glo luminescence. Potency, µM (doses to about 57.5 µM), for the others: top-dose activity, negative = inhibition, actives largely listed as inhibitors. actives 0.17% (n = 330,000). AID 485367;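 also: 0% = uninhibited 1x PFK enzyme wells and -100% = no-enzyme wells; nearly all actives have a fitted effect of over 60% in size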
#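 In TEA buffer at pH 8.0 with 5 mM MgCl2, enzyme (1.25 nM) converted F6P (0.5 mM) and ATP (0.1 mM) for 45 min at room temperature. ADP product was read by luciferase luminescence.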
# Tb PGK inh = T. brucei PGK inhibition; PGK/GAPDH coupled, Kinase-Glo luminescence, 60 min; Potency, µM (doses to about 57.5 µM), for the others: top-dose activity change, negative = inhibition, actives largely listed as inhibitors; actives 0.043% (n = 380,000); also: % is scaled to controls: 0 for no effect and ±100 for the full control effect; nearly all actives have a fitted effect of over 60% in size
#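 Recombinant glycosomal PGK reaction used 1,3-bisphosphoglycerate generated in-well by GAPDH (100nM final) in 100mM TEA pH 7.6, 5mM MgCl2, 0.01% Tween-20. After 60 minutes at room temperature, ATP was read by Kinase-Glo Plus luminescence end-point.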
# VDR inhibitor = blocks the human vitamin D receptor. Potency, µM, inactives show max response, negative = inhibition, actives largely listed as inhibitors. VDR-SRC2-3 peptide fluorescence polarization, 2 h. actives 0.93% (n = 400,000). P11473. AID 504847; also: % is scaled to controls: 0 for no effect and ±100 for the full control effect
# Target sequence (P11473 whole entry, looked up): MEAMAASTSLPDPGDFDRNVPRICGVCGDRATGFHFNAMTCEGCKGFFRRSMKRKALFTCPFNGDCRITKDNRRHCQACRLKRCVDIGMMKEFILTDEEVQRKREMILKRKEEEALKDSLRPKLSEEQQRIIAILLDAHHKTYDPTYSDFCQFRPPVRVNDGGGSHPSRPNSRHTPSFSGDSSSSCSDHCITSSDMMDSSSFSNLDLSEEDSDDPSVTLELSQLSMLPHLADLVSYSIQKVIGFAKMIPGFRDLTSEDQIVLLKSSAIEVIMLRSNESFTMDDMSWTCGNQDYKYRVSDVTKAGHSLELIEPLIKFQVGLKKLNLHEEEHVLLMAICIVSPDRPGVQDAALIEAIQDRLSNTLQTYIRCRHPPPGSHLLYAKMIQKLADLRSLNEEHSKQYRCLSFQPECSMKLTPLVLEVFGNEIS
#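 FP read-out; VDR + SRC2-3 coactivator peptide; 23 nl compound by pintool; 2 h RT incubation; reagents held at 4 deg C, protected from light.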
# VDR inh confirm = inhibits human vitamin D receptor, primary hit validation; Potency, µM, actives largely listed as inhibitors; AID 602199; shares compounds with VDR inhibitor; actives 89% (n = 840); VDR-coactivator inhibition assay, qHTS confirmation
# VDR FP = VDR (human) coactivator binding inhibition, fluorescein polarization; VDR-coactivator binding, fluorescein fluorescence polarization; shares compounds with VDR inhibitor; actives 48% (n = 840); Potency, µM (top dose mostly 57.1 µM), for inactives: at the highest dose activity change, negative = inhibition, hits mostly inhibitors
# VDR bla reporter = inhibits human VDR in beta-lactamase reporter cells | VDR beta-lactamase reporter cells, FRET ratio; cells co-treated with VDR agonist LG190178 | actives 23% (n = 840) | AID 602202 | Potency, µM (doses to about 46.1 µM), for the others: at the highest dose activity change, negative = inhibition, usual class: inhibitors | shares compounds with VDR inhibitor; also: % is scaled to controls: 0 for no effect and ±100 for the full control effect
# VDR viability = counter-screen for vitamin D receptor inhibitors: cytotoxicity | shares compounds with VDR inhibitor | Potency, µM (highest dose often 48.3 µM), inactives show at the top dose activity change, negative = cytotoxicity, actives largely listed as cytotoxic | AID 602204 | actives 18% (n = 840) | cytotoxicity counter-screen, cell viability, qHTS;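 also: plate controls were DMSO for no effect and high-concentration cycloheximide for full effect; nearly all actives have a fitted effect of over 75% in size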
# The depositor's hits bear a star; i = inactive; ? = inconclusive; · = no result given; [ ] = dose if it differs, or a comment. Shown are actives, neighbours in structure and some others; about 1.1% of the full set was active somewhere. Unless noted, calls follow the shape of the dose curve; as a rule, active = well fitted curve in the direction sought with a large enough effect; inconclusive = small, poorly fitted or top-dose-only effect, or another doubt; inactive = no such curve, though single readings can be large; an effect the other way counts as inactive or inconclusive. Potency is read from the fitted curve at half-maximal effect.
SMILES,Pin1 inhibitor,GLS inhibitor,Tb PFK block,Tb PGK inh,VDR inhibitor,VDR inh confirm,VDR FP,VDR bla reporter,VDR viability
Cc1ccc(S(=O)(=O)N2CCN(c3nc(-c4cncs4)nc4ccccc34)CC2)cc1,0%,·,·,·,-6%,·,·,·,·
O=C1/C(=C/c2ccncc2)CCC/C1=C\c1ccncc1,-1%,8%,-9%,-12%,7.1µM*,5.3*,3.5µM*,3.3µM*,21µM*
Nc1ncnc2c1ncn2[C@@H]1O[C@H](CNCc2ccc(-c3cc(C(F)(F)F)ccc3Cl)o2)[C@@H](O)[C@H]1O,10%,1%,-3%,-1%,28µM*,?,?,11%,14%
O=C(Nc1ccc(N2CCOCC2)c(S(=O)(=O)Nc2ccc(Cl)cc2)c1)c1cnccn1,0%,-7%,0%,i,79µM*,17*,?,18%,-12%
CC1C/C(=C\c2cccnc2)C(=O)/C(=C/c2cccnc2)C1 (stereo unspecified),-1%,9%,4%,5%,35µM*,12*,?,2.1µM*,?
CS/C(=N\S(=O)(=O)c1ccccc1)c1ccccc1,-4%,16%,0%,-9%,5%,·,·,·,·
COc1ccc(C(=O)/C=C/C(=O)N(CC(=O)NC2CCCCC2)Cc2ccc(F)cc2)c(O)c1,18%,-6%,2%,8%,79µM*,11*,4.5µM*,13µM*,9.2µM*
CCOC(=O)CSC1=NC(=O)/C(=C\c2ccc(Cl)cc2)S1,74%,-4%,9%,i,79µM*,8.4*,75%,?,?
Cc1nc2cncnc2n(Cc2ccccc2)c1=O,·,·,·,·,4%,·,·,·,·
Cc1ccc(C2(C)NC(=O)N(CC(=O)Nc3nc(-c4ccccn4)cs3)C2=O)cc1 (stereo unspecified),-4%,-18%,-24%,3%,?,11*,?,?,-16%
Cn1c(=O)c(-c2ccc(Cl)cc2)nc2cnc(Oc3ccccc3)nc21,·,·,·,·,-4%,·,·,·,·
O=C(/C=C/c1ccccc1)c1ccccc1,4%,3%,-11%,-11%,18µM*,16*,11µM*,26µM*,?
Cc1cccc(OCCSc2nc(N)cc(N)n2)c1,2%,0%,-21%,0%,?,·,·,·,·
O=C1Nc2ccc(Br)cc2/C1=C/C(=O)c1ccc2c(c1)OCO2,4%,0%,-7%,-10%,40µM*,?,?,?,?
CC(C)CCn1c(=O)c2ccccc2n2c(CCC(=O)NCC3CCCO3)nnc12 (stereo unspecified),5%,0%,1%,-7%,-17%,·,·,·,·
CC(=O)Nc1cccc(C(=O)/C=C/c2ccc(C)cc2)c1,5%,9%,0%,-2%,25µM*,21*,?,?,?
CCc1ccc(C(=O)/C=C/c2ccc([N+](=O)[O-])o2)cc1,47%,1%,1%,-7%,32µM*,6.7*,?,16µM*,?
CCCOc1ccc(Cl)cc1/C=C1/C(=O)ON=C1C,-1%,5%,-21%,-2%,25µM*,11*,3.5µM*,13%,?
CC(=O)C1=C(C)NC(SCC(=O)c2ccc(F)cc2)=C(C#N)C1CC(C)C (stereo unspecified),8%,3%,6%,-2%,-22%,·,·,·,·
c1ccc(CNc2ccnc(-c3ccc4c(c3)OCO4)n2)cc1,·,·,·,·,-8%,·,·,·,·
NC(=O)COc1ccc(/C=C2\C(=O)ON=C2c2ccccc2)cc1,-12%,-1%,1%,-9%,?,8.9*,13µM*,?,?
CC(C)(C)C(=O)Nc1ccc2c(c1)C(=O)C(=O)c1ccccc1-2,·,·,·,·,8.9µM*,1.3*,1µM*,4.1µM*,6µM*
C#CCOc1c(Br)cc(/C=C2/C(=O)ON=C2C)cc1OC,-6%,-13%,-6%,-10%,?,·,·,·,·
Cc1cccc2sc(NNC(=O)c3cc(=O)c4ccccc4o3)nc12,23%,0%,-14%,-14%,?,·,·,·,·
Cc1cc(C)c(S(=O)(=O)/N=C2/C=C(SCC(=O)O)C(=O)c3ccccc32)cc1C,?,-17%,-14%,-6%,7.9µM*,4.2*,?,-1%,?
SMILES,Pin1 inhibitor,GLS inhibitor,Tb PFK block,Tb PGK inh,VDR inhibitor,VDR inh confirm,VDR FP,VDR bla reporter,VDR viability
Cc1ccn2c(NC3CCCCC3)c(-c3ccc(SC4CCCCC4)cc3)nc2c1,·,-16%,·,·,·,·,·,·,·
CN(C)S(=O)(=O)c1ccc2c(c1)C(=O)c1cc(S(=O)(=O)N(C)C)ccc1CC2,-2%,-1%,-3%,0%,15%,·,·,·,·
CC(C)c1ccc(/C=c2\sc3nc(-c4ccncc4)nn3c2=O)cc1,-26%,9%,-6%[0.46 µM],5%,22µM*,2.7*,?,-7%,18%
C#CCOc1ccc(/C=C2/C(=O)ON=C2C)cc1Cl,4%,4%,-5%,-5%,45µM*,6*,?,-3%,9%
c1ccc(-c2nn3c(Cn4cnc5ccccc54)nnc3s2)cc1,3%,-26%,-15%,3%,?,20*,7.1µM*,-21%,-19%
CCOC(=O)c1sc(NC(=O)c2ccncc2)c(C#N)c1C,30%,-2%,22%,9%,45µM*,3.8*,?,5%,?
CN1CCC2(CC1)N=C(c1ccc(F)cc1)C(=S)N2C(=O)c1ccccc1,-2%,7%,0%,7%,45µM*,19*,?,1%,?
